A short description of this assay: qHTS assay for re-activators of p53 using a Luc reporter: Hit Validation with no p53 Expressed. The procedure, abridged: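 Counter-screen of primary hits in a cell line not transfected with p53, in Opti-MEM with 10% FBS; compounds at several concentrations (10 mM stock, 1:5; top 46.1 µM in well), 24 h at 37 deg C, 5% CO2. Luminescence read after 10 min with Amplite reagent.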
Background: qHTS replaces the single test concentration by a dilution series.

Potency data for 116 molecules are collected here from PubChem BioAssay AID624331 (National Center for Advancing Translational Sciences (NCATS), 2012).

Records with an inconclusive call do not appear. Where a call stands in place of a potency, no number is given. Active and inactive are the calls of the source. Calls follow the shape of the dose curve; as a rule, active = well fitted activation curve with a large enough effect; inconclusive = small, poorly fitted or top-dose-only effect; inactive = no such curve, though single readings can be large or run the other way.
Potency is read from the fitted curve at half-maximal effect.

On to `Cc1cc(C)nc(SCC(=O)OCC(=O)Nc2nc3ccccc3s2)n1`, for which the Potency result is “inactive”. Under `Nc1ccc(-c2cnc(-c3ccc(N)cc3)nc2)cc1` stands “inactive”; under `CCOc1ccc(NC(=O)/C=C/c2ccccc2)c([N+](=O)[O-])c1`, “inactive”. Regarding `CCOC(=O)N/N=C\c1ccc(C)s1`, the Potency result was “inactive”.

With `C=CCNc1ncnc2c1cnn2-c1ccc(Cl)cc1`, the Potency result was “inactive”. Under `Oc1c(CN2CCOCC2)cc(COCc2ccccc2)c2cccnc12` stands “inactive”; under `Oc1ccc(N=Cc2c(O)ccc3ccccc23)cc1`, “inactive”.

Regarding `O=C(/C=C/c1ccco1)Nc1ccc2nn(-c3ccccc3)nc2c1`, the Potency result is “inactive”. In the case of `Cc1c(C(=O)OC2CCC(C)CC2)[nH]c2c1C(=O)CCC2` (stereo unspecified) it was “inactive”.

Regarding `O=C(Nc1cccc(O)c1)C(=O)Nc1ccccn1`, the Potency result is “inactive”. In the case of `Cc1cccc(-n2nc([N+](=O)[O-])c(=NC3CCN(Cc4ccccc4)CC3)n2O)c1` it was “inactive”; in that of `COc1ccc(N2CCN(CCCNC(=O)C3(S(=O)(=O)c4ccc(Cl)cc4)CC3)CC2)cc1`, “inactive”; in that of `O=C(c1ccco1)n1c(=S)nc2ccccn21`, “inactive”. Under `O=C(Nc1ccc(COc2ccccc2)cc1)c1cccc([N+](=O)[O-])c1` stands “inactive”. In the case of `Cc1ccc(C)c(/C=C/C(=O)c2ccccc(=O)c2O)c1` it was “inactive”; in that of `Nc1nc(-c2ccc([N+](=O)[O-])cc2)cs1`, “inactive”. Consider `Oc1ccccc1-c1cc(-c2ccc3c(c2)OCCO3)n[nH]1`, for which the Potency entry was “inactive”.

Regarding `Cc1cc(=O)[nH]c(N/N=C/c2ccccn2)n1`, the Potency entry was “inactive”.

In the case of `O=C(NNC(=O)c1ccc(Cl)cc1Cl)c1ccncc1`, the Potency entry was “inactive”. In the case of `Cc1ccc2oc(-c3ccc(C)c(NC(=S)NC(=O)c4cccs4)c3)nc2c1` it was “inactive”; in that of `COc1ccc(C2/C(=C(/O)c3ccc(C)cc3)C(=O)C(=O)N2CCCN2CCOCC2)cc1` (stereo unspecified), “inactive”; in that of `C/C(=N\NC(=S)NC(C)C)c1ccc(Cl)s1`, “inactive”. Under `C=CCn1c(SC(F)F)nc2scc(-c3ccco3)c2c1=O` stands “inactive”; under `COc1ccc(S(=O)(=O)NC2CC(C)(C)NC(C)(C)C2)c2ccccc12`, “inactive”. In the case of `COc1ccccc1C(=O)NNC(=O)c1cccc(F)c1` it was “inactive”; in that of `Cc1csc(NC(=O)/C=C/c2ccc(C)o2)n1`, “inactive”. For `c1cnc2c(OCc3nc4ccccc4[nH]3)cccc2c1`, the Potency result was “inactive”.

For `CC1CCC(NC(=O)C2CCN(C(=O)Nc3ccccc3)CC2)CC1` (stereo unspecified), the Potency entry was “inactive”. Take `COCCN(Cc1cn[nH]c1-c1ccc2cc(OC)ccc2c1)C(C)C`: the Potency result was “inactive”.

For `Oc1ccccc1-c1cc(-c2ccccc2)n[nH]1`, the Potency entry was “inactive”.

For `O=C(N/N=C\c1cc(Cl)ccc1O)c1ccc(S(=O)(=O)N2CCCCC2)cc1`, the Potency entry was “inactive”.

As for `Cc1ccc(C(=O)CC(Nc2ccc(F)cc2)c2ccccc2)cc1` (stereo unspecified), the Potency entry is “inactive”. In the case of `Cc1ccc(/C=C(\C#N)C(=O)NCC2CCCO2)o1` (stereo unspecified) it was “inactive”; in that of `CC(C)(C)c1ccc(S(=O)(=O)N2CCSC2)cc1`, “inactive”; in that of `O=C(Nc1nc(-c2ccco2)c(-c2ccco2)s1)c1ccc(F)cc1F`, “inactive”. Under `COC(=O)c1c(C)[nH]c(C(=O)/C=C/c2ccccc2)c1C` stands “inactive”; under `O=C(/C=C/c1cnc2ccccc2n1)NC12CC3CC(CC(C3)C1)C2`, “inactive”. Under `Cc1ccc(CCc2nnc(SCC(=O)Nc3cccc(Cl)c3)n2-c2ccccc2)o1` stands “inactive”; under `COc1cc(/C=N/Nc2nc3ccccc3s2)ccc1OC(=O)c1ccccc1F`, “inactive”. Consider `CCOC(=O)c1c(NC(=O)CN2CCCc3ccccc32)sc(C)c1C`, for which the Potency entry was “inactive”. In the case of `COCCNc1nc2sc3c(c2c(=O)n1Cc1ccco1)CCCCC3`, the Potency result is “inactive”. Under `O=C(Nc1cccc(N=Cc2cc(Cl)cc(Br)c2O)c1)c1ccco1` stands “inactive”; under `CC(=O)Nc1ccc(SCC(=O)c2cc(C)n(-c3ccccc3)c2C)cc1`, “inactive”; under `CCCN1CCC(=NNC(=O)CSc2cc(C)c(Br)cc2C)CC1`, “inactive”.

For `Cc1occc1C(=O)NNC(=S)Nc1ccccc1C(F)(F)F`, the Potency entry was “inactive”. Under `Cc1cc(C(=O)COc2ncnc3sccc23)c(C)n1C1CC1` stands “inactive”; under `N#Cc1c(NC(=O)/C=C/c2ccco2)sc2c1CCCC2`, “inactive”.

Consider `O=C1NC(c2ccc(Br)cc2)=N/C1=C/c1ccco1`, for which the Potency result is “inactive”. Under `CNC(=S)N/N=C/c1cc(Br)cc(Br)c1O` stands “inactive”; under `Cc1ccc(OC(=O)c2cccc(S(=O)(=O)N3CCCC3)c2)c(-n2nc3ccccc3n2)c1`, “inactive”; under `O=C(CCS(=O)(=O)c1ccccc1)Nc1nc2c(s1)CCCC2`, “inactive”. In the case of `O=C(Nc1ccc(Cl)cc1C(F)(F)F)c1ccccc1` it was “inactive”. In the case of `Cc1ccc(OCC(=O)c2cc(C)n(C)c2C)c([N+](=O)[O-])n1`, the Potency result is “inactive”. Under `O=C(COC(=O)c1cc2ccccc2oc1=O)Nc1cccc(S(=O)(=O)N2CCCCCC2)c1` stands “inactive”. In the case of `Cc1cccnc1NC(=O)/C=C/c1ccc2c(c1)OCO2` it was “inactive”; in that of `O=C(Nc1ccc2c(c1)CCC2)c1ccccc1`, “inactive”. In the case of `O=C(CNS(=O)(=O)c1cccc(Cl)c1)Nc1ccc(-c2nc3ccccc3s2)cc1` it was “inactive”; in that of `Nc1nonc1-n1nnc(C(=O)N/N=C/c2ccc(Br)cc2)c1CSC1=NCCS1`, “inactive”. Take `CC1CCN(C2=C(NS(=O)(=O)c3ccc(Br)cc3)C(=O)c3ccccc3C2=O)CC1`: the Potency result was “inactive”. On to `CC1CCCN(C(=O)CN2C(=O)c3ccccc3S2(=O)=O)C1` (stereo unspecified), for which the Potency entry is “inactive”. In the case of `CC(C)C(=O)OCC(=O)Nc1ccc(N=Nc2ccccc2)cc1` it was “inactive”; in that of `COc1ccccc1OCCn1nnc2ccccc21`, “inactive”; in that of `O=C(Oc1c(Cl)cc(Cl)c2cccnc12)c1cccc([N+](=O)[O-])c1`, “inactive”. Under `O=C(CSc1nnc(-c2ccc3c(c2)OCCO3)o1)N1CCCC1` stands “inactive”; under `O=C(CNc1ccccc1)N/N=C/c1c[nH]c2ccccc12`, “inactive”. Under `COc1ccc(N2CCN(C3CCCN(Cc4cccc(OC)c4)C3)CC2)cc1` (stereo unspecified) stands “inactive”. For `CCc1ccc(-n2cc(-c3ccc([N+](=O)[O-])cc3)[nH]c2=S)cc1`, the Potency result is “inactive”. In the case of `Cc1ccccc1C(=O)Nc1ccc(Br)cn1` it was “inactive”. Under `COc1ccc2c(c1OC)C(=O)OC2Nc1nc(-c2cc3ccccc3oc2=O)cs1` (stereo unspecified) stands “inactive”; under `O=C(NNC(=O)C1CCCO1)c1ccccc1Cl` (stereo unspecified), “inactive”.

For `Cc1noc(C)c1C(=O)OCC(=O)N1CCc2ccccc21`, the Potency entry was “inactive”.

As to `COc1cc(C2NC(=S)NC(O)(C(F)(F)F)C2C(=O)c2cccs2)cc(OC)c1O` (stereo unspecified), the Potency entry is “inactive”. Regarding `Cc1ccc(NC(=O)c2ccc(OC(=O)C(C)Oc3ccc(Cl)cc3C)cc2)cc1` (stereo unspecified), the Potency entry is “inactive”. In the case of `Cn1ncc(Cl)c(Oc2ccc(C(C)(C)C)cc2)c1=O` it was “inactive”; in that of `COc1ccc(-n2cnc3c(cnn3CCC#N)c2=N)cc1`, “inactive”; in that of `C/C(=C\COc1ccc2ccc(=O)oc2c1)CC[C@@H](O)C(C)(C)O`, “inactive”.

Regarding `Cc1cc(-c2ccccc2)n2ncc(-c3ccccc3)c2n1`, the Potency is 1840 nM (active).

As for `CSCCC(NC(=O)c1ccc(Cl)cc1Cl)C(=O)N1CC(C)OC(C)C1` (stereo unspecified), the Potency result is “inactive”. In the case of `O=C(CCN1C(=O)NC2(CCCC2)C1=O)Nc1ccc(-c2nc3ccccc3s2)cc1`, the Potency is 2310 nM (active). As to `COc1cccc(/C=C2\Oc3ccc(O)cc3C2=O)c1O`, the Potency result is “inactive”. On to `O=C(CC1NC2CCCCC2NC1=O)Nc1ccc2c(c1)OCO2` (stereo unspecified), for which the Potency result is “inactive”. Under `O=C(N/N=C/c1sc(=O)[nH]c1-[n+]1ccc2ccccc2c1)c1ccccc1[O-]` stands “inactive”; under `C/C(Cn1nnc([N+](=O)[O-])n1)=N\NC(=O)c1ccc(C)cc1`, “inactive”. Under `Cc1ccc(C(=O)CC(=O)COc2ccc(Cl)cc2)cc1` stands “inactive”. Under `CCN(CC)CCn1c(SCC(=O)Nc2ccc3c(c2)CCC3)nc2ccccc2c1=O` stands 8200 nM (active); under `N#Cc1cccc(N=Cc2c(O)ccc3ccccc23)c1`, “inactive”; under `CC(=O)c1cc2c(C)c(C(=O)c3ccccc3)oc2cc1O`, “inactive”.

Regarding `COc1ccc(NC(=O)CN(C)CC(=O)Nc2ccccc2SC)cc1`, the Potency result is “inactive”. On to `CCOc1ccc(NC(=O)c2cnsn2)cc1`, for which the Potency entry is “inactive”. In the case of `COc1ccc(-n2c(C)cc(C(=O)COc3ccc(C)nc3[N+](=O)[O-])c2C)cc1` it was “inactive”; in that of `COc1ccc2[nH]c(=O)c3c(c2c1)OC(C)(C)C=C3`, “inactive”; in that of `Cc1ccc(NC(=O)c2ccc(OC(=O)COc3ccc(Cl)c(C)c3)cc2)cc1`, “inactive”. Under `COc1ccccc1NC(CC(=O)c1ccccc1)C(=O)OCC(=O)c1ccc(C)cc1` (stereo unspecified) stands “inactive”; under `CCOc1ccc(NS(=O)(=O)c2ccc(C(=O)NC3CCN(Cc4ccccc4)CC3)cc2)cc1`, “inactive”; under `Cc1ccc(NC(=O)c2ccc3nc[nH]c3c2)cc1C`, “inactive”. Under `CCOCC(=O)Nc1nc2ccc(OCC)cc2s1` stands “inactive”; under `O=C(CSCC(=O)Nc1cccc([N+](=O)[O-])c1)Nc1ccccc1`, “inactive”. In the case of `CC1(C)NC(=O)N(CC(=O)N2CCN(S(=O)(=O)c3ccccc3C(F)(F)F)CC2)C1=O`, the Potency entry is “inactive”. For `Cc1cc(-c2nnc(SCc3ccccn3)o2)no1`, the Potency result was “inactive”. As for `Nn1cnnc1N/N=C\c1ccc(-c2ccccc2[N+](=O)[O-])o1`, the Potency result is “inactive”. In the case of `Cn1c(-c2ncc(F)cc2F)cc2onc(-c3c(F)cccc3Cl)c2c1=O` it was “inactive”. In the case of `C/C(=N\NC(=O)c1ccc(F)cc1)c1ccccn1` it was “inactive”; in that of `COc1ccc(N=C(N)SCc2ccccn2)cc1`, “inactive”; in that of `COc1ccc(CCNC2CCC(c3ccccc3)CC2)cc1` (stereo unspecified), “inactive”. Under `CC(C)(C)NC(=O)CSC(=Nc1ccccc1F)NC#N` stands “inactive”; under `COc1cc(NC(=O)C(C)C)ccc1NC(=O)c1ccco1`, “inactive”.

With `N#Cc1cc2c(nc1SCC(=O)Nc1nccs1)CCCCC2`, the Potency result was “inactive”.

On to `C=CCNc1nc(-c2cc3ccccc3o2)cs1`, for which the Potency result is “inactive”. Under `CC1CCc2c(sc(NC(=O)C3=COCCO3)c2C(N)=O)C1` (stereo unspecified) stands “inactive”; under `CCOc1ccc2c(c1)C(=NNC(=O)c1ccncc1)c1cc(OCC)ccc1-2`, “inactive”. In the case of `CC1C(=O)CCN(C(C)(C)C)C1C` (stereo unspecified) it was “inactive”; in that of `Cc1cccc(NC(=O)/C=C/c2ccc(Cl)cc2)n1`, “inactive”; in that of `O=C(O)/C=C/c1nc(-c2ccccc2)n2ccccc12`, “inactive”.

Take `CC(Sc1nc(N)cc(=O)[nH]1)C(=O)NNC(=O)c1cccc(Cl)c1` (stereo unspecified): the Potency result was “inactive”. As for `Cc1ccc(OCC(=O)c2cc(C)n(C3CC3)c2C)c([N+](=O)[O-])n1`, the Potency result is “inactive”. With `Cc1ccc(S(=O)(=O)CNC(=O)c2ccccc2)cc1`, the Potency entry is “inactive”.
